Screens from PubChem.
Sampled rows, rich in hits. Any-hit rate of the full collection: about 6.8%.
KB-V1 cytotox: kills drug-selected multidrug resistant KB-V1 cells; KB-V1 MDR cells viability, CellTiter-Glo, 72 h; Potency, µM (doses to about 46.1 µM), usual class: cytotoxic; hit rate 3.4% among 400,000; also: % is scaled to controls: 0 for no effect and ±100 for the full control effect; nearly all actives have a fitted effect of over 60% in size
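qHTS viability screen in drug-selected KB-V1 MDR cells: 72 h compound treatment at 37 degrees C, ATP luminescence end point.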
SW480 rerep: inducers of DNA re-replication in SW480 colon cancer cells | hit rate 1.8% among 340,000 | Potency, µM (titrated, usually from 46.1 µM), without a hit: at the highest dose re-replication activation, most hits filed as activators | SW480 DNA re-replication, Hoechst DNA content imaging, 48 h; also: % of control where 0% means no effect; nearly all actives have a fitted effect of over 55% in size
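First, 250 cells per well were seeded. Next, compound or vehicle (23 nL) was pinned in, plates sat 48 hr at 37 C. Finally Hoechst was added for 40 min before fluorescence scanning.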
PTAP TSG101 blk: blocks PTAP/TSG101 interaction to inhibit HIV-1 budding | Potency, µM (series often up to 115 µM), for the others: top-dose activity change, negative = inhibition, usual class: inhibitors | Q99816 | Fluorescence polarization, FITC-PTAP peptide / Tsg101 binding | 340,000 tested, under 10 active; active = well fitted inhibition curve with a large enough effect in the main read-out, with a control signal flat, not every such curve was filed as active; inconclusive = small, poorly fitted or top-dose-only effect, or effect the other way, or a change in a side signal; inactive = no such curve, though single readings can be large or run the other way; also: % of control where 0% means no effect
Target sequence (Q99816 whole entry, looked up): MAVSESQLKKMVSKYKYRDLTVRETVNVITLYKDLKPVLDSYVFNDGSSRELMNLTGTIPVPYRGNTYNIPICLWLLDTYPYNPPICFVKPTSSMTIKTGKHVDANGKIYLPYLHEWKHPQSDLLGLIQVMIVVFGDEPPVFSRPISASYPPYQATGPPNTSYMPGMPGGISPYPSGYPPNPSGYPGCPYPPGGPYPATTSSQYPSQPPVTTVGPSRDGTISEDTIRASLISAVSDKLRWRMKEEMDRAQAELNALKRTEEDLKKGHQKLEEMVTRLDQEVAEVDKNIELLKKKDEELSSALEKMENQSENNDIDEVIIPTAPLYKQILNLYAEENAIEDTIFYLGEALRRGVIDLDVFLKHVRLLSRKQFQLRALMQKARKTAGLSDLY
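Fluorescence polarization binding of Tsg101 binding domain (10 uM final) to FITC-labeled PTAP peptide (50 nM final) in HEPES pH 7.5 buffer with NaCl, Tween 20, EDTA, TCEP. Compounds added before peptide; binding 20 min at RT.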
MCF10A rerep: inducers of DNA re-replication in MCF 10A breast cells. MCF 10A DNA re-replication, Hoechst nuclear intensity, 48 h. Potency, µM (top dose mostly 46.1 µM), without a hit: top-dose activity, positive = re-replication, hits mostly activators. hit rate 2.9% among 350,000; also: % of control where 0% means no effect; nearly all actives have a fitted effect of over 50% in size
KB-3-1 cytotox: KB-3-1 parental cell cytotoxicity. KB-3-1 viability, CellTiter-Glo ATP luminescence, 72 h. Potency, µM (top dose mostly 46.1 µM), actives largely listed as cytotoxic. hit rate 1.4% among 400,000. AID 1347075; also: % is scaled to controls: 0 for no effect and ±100 for the full control effect; nearly all actives have a fitted effect of over 60% in size
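Luminescent ATP read-out (CellTiter-Glo) measures survival of drug-naive KB-3-1 cells after 72 h compound exposure at 37 °C. Titration series was screened from lowest to highest concentration, with DMSO vehicle plates as background controls.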
PINK1 expr mod: PINK1 expression modulation; PINK1 immunofluorescence, high-content cytometry, 24 h; Potency, µM (titrated, usually from 76.6 µM), without a hit: at the top dose activation (PINK1 increase), hits mostly activators; hit rate 0.2% among 410,000; active = well fitted activation curve with a large enough effect; inconclusive = small, poorly fitted or top-dose-only effect; cell line not stated here; also: % of control where 0% means no effect; nearly all actives have a fitted effect of over 65% in size
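Compound titrations (5 concentrations, 24 h) on a stable cell line; DMSO and CCCP controls. Endpoint: fixed-cell PINK1 immunofluorescence with mitochondrial, cell and nuclear markers, scanned by microplate cytometer.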
An asterisk follows results filed as active; i = inactive; ? = inconclusive; . = no result shown; ! = repeats disagree; [ ] = dose if it differs, or a comment. Unless noted, calls follow the shape of the dose curve; as a rule, active = well fitted curve in the direction sought with a large enough effect; inconclusive = small, poorly fitted or top-dose-only effect, or another doubt; inactive = no such curve, though single readings can be large; an effect the other way counts as inactive or inconclusive. Potency is read from the fitted curve at half-maximal effect.

SMILES	KB-V1 cytotox	SW480 rerep	PTAP TSG101 blk	MCF10A rerep	KB-3-1 cytotox	PINK1 expr mod
Cc1cnc(C(=O)Nc2cccc3cccnc23)cn1	?	?	-6%	?	5.2µM*	0%
CCCCCCCCCCCC(=O)[O][Sn]([CH2]CCC)([CH2]CCC)[O]C(=O)CCCCCCCCCCC	.	3%	.	11%	.	.
CCN1CCN(c2cc(C)c3cc(NC(=O)c4cc(OC)c(OC)c(OC)c4)ccc3n2)CC1	i	.	.	.	i	8%
Cc1ccc(S(=O)(=O)c2cc3c(=O)n4ccccc4nc3n(CCCN3CCOCC3)c2=N)cc1C	i	23µM*	-10%	23µM*	i	0%
CCCCn1c(=O)[nH]c(=O)c2c1nc(-c1ccc3ccccc3c1)n2CC	i	-6%	-2%	23%	i	9%
CCOc1ccc2nc(N3CCCC3C(=O)N3CCC(c4nc5ccccc5o4)CC3)nc(C)c2c1 (stereo unspecified)	.	.	.	.	.	1%
CCC(=O)N1CCC1(C)C(=O)Nc1cccc(OC)c1 (stereo unspecified)	i	.	.	.	i	1%
CCC(Sc1nc2nccnc2c(=O)n1Cc1ccc(C)cc1)C(=O)NC1CCCCC1 (stereo unspecified)	.	.	.	.	.	1%
CCc1nc2c(OCc3cc(Cl)cc(Cl)c3)cccn2c1N(C=O)Cc1ccccc1	21µM*	.	.	.	?	25%
Cc1csc(NC(=O)C2CC(=O)N(c3ccc4c(c3)OCCO4)C2)n1 (stereo unspecified)	i	-22%	-4%	-5%	i	0%
COc1ccc([C@H]2CC(=O)C=C(c3ccccc3-c3ccccc3)C2)cc1	?	?	-1%	16µM*	?	2%
CC(C)(C)c1cc(CCC(=O)NCCc2ccccn2)cc(C(C)(C)C)c1O	?	4%	0%	14%	i	0%
O=C(Nc1ccc(Oc2ccccc2)cc1)C1CCN(S(=O)(=O)c2ccccc2)CC1	6.5µM*	.	.	.	?	0%
Cc1c(C(=O)NC(=S)Nc2ccccc2N2CCCC2)cccc1[N+](=O)[O-]	13µM*	12%	-1%	9%	i	2%
Cc1cc(NS(=O)(=O)c2ccc(NC(=O)c3ccc([N+](=O)[O-])s3)cc2)nc(C)n1	i	?	-6%	18µM*	?	-1%
CCN(Cc1ccccc1)C(=O)CN1C(=O)CSc2ccc(S(=O)(=O)N(CC)CC)cc21	i	.	.	.	i	1%
COc1ccc2cc3cc(C(=O)N4CCN(c5cccc(Cl)c5)CC4)sc3nc2c1	?	.	.	.	i	1%
CC(=O)Nc1ccc(NC(=O)c2c(-c3ccccc3Cl)noc2C)cc1	i	-1%	1%	2%	i	1%
COc1ccc(NC(=O)CSc2oc(-c3ccco3)nc2S(=O)(=O)c2ccccc2)c(OC)c1	i	.	.	.	i	-1%
CCC(=O)N1CCc2cc(S(=O)(=O)NC(C(=O)NCCc3ccc(OC)c(OC)c3)C(C)C)ccc21 (stereo unspecified)	i	.	.	.	i	1%
COc1ccc(CCNC(=O)COc2ccc([N+](=O)[O-])cc2)cc1	i	?	-1%	?	i	-1%
CN(CC(=O)Nc1ccc(S(=O)(=O)N2CCCC2)cc1)Cc1c(F)cccc1Cl	7.3µM*	6%	-2%	9%	?	-1%
O=C(NC1CCCCC1)N1CCC(c2nc(-c3ccc(S(=O)(=O)N4CCCC4)cc3)no2)CC1	2.6µM*	?	-2%	?	8.2µM*	13%
CC(C)(C)N=C1NN=C(c2ccc(Cl)cc2)CS1	i	-2%	1%	-3%	?	?
CCc1ccc(-c2csc(NC(=O)C3CC(=O)N(c4ccc5c(c4)OCCO5)C3)n2)cc1 (stereo unspecified)	i	?	-5%	18µM*	?	3%
SMILES	KB-V1 cytotox	SW480 rerep	PTAP TSG101 blk	MCF10A rerep	KB-3-1 cytotox	PINK1 expr mod
Cc1cccc(-c2nc3c(cnn3-c3ccccc3)c(=O)n2-c2cccc(Cl)c2)c1	i	.	.	.	?	1%
COc1ccc(Cl)cc1NC(=O)Cc1ccc(NC(=O)N2CCCCc3ccccc32)cc1	i	.	.	.	i	0%
CN1CCN(C2=Cc3cc(Cl)ccc3Sc3cc(F)ccc32)CC1	18µM*	?	1%	13µM*	?	5%
COc1ccc(C(=O)CN2C(=O)C(C)(C)Oc3ccc(C(=O)N4CCCCCC4)cc32)cc1	18µM*	4%	2%	22%	i	2%
CN(C)c1ccc(/C=C/c2ccnc3c(O)cccc23)cc1	i	.	.	.	?	13%
Cc1cccc(-c2nc(S(=O)(=O)c3ccccc3)c(N3CCN(c4ccccc4)CC3)o2)c1	i	.	.	.	i	2%
CCCCN(Cc1ccccc1)C(=O)c1oc(=O)c2ccccc2c1-c1ccc(C)cc1	i	.	.	.	?	2%
O=C(COc1ccc(S(=O)(=O)N2CCOCC2)cc1Cl)NC1CCCCC1	.	3%	-4%	2%	.	4%
COc1cccc(C2C=C(c3ccc(C)c(C)c3)Nc3nnnn32)c1OC (stereo unspecified)	i	.	.	.	4.1µM*	12%
COc1cc(S(=O)(=O)Nc2cc(C)cc(C)c2)ccc1F	23µM*	?	-5%	?	i	12%
Cn1cc(/C=N/NC(=O)c2cccc([N+](=O)[O-])c2)c2ccccc21	i	0%	1%	9%	i	14%
CCCCC(=O)N(C)c1c(CC)nc2c(OCC3CCCCC3)cccn12	26µM*	.	.	.	?	1%
Cc1cccc(C(=O)OC(C)C(=O)N2CCc3ccccc3C2)c1C (stereo unspecified)	18µM*	2%	-4%	-1%	i	5%
COCCn1c(SCC(=O)c2[nH]c(C)c(C(C)=O)c2C)nc2ccccc21	16µM*	-10%	-7%	-17%	i	.
CC(=O)Nc1ccc(C2=CC(=O)C[C@H](c3ccc(Cl)cc3)C2)cc1	i	?	-7%	18µM*	i	5%
COc1cccc(C2=CC(c3cccc(OC)c3OC(F)F)n3nnnc3N2)c1 (stereo unspecified)	i	?	2%	?	i	9%
